Reference: PMC5540273 (PLoS ONE, 2017)

What follows are compounds tested on RIPK4. Settings: concentration: 1 μM, replicates: in singlicate; n = 1.
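Also: KINOMEscan kinase panel screen.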

| SMILES | %Inh [%] |
| --- | --- |
| COc1ccc(Nc2ncc(C#N)c(Nc3ccccc3C(N)=O)n2)cc1N1CCN(C)CC1.Cl [GSK1558669] | 98.9 |
| O=C(Nc1cccc(-c2nn3ncccc3c2-c2ccnc(Nc3cccc(C(F)(F)F)c3)n2)c1)c1c(F)cccc1F [GSK299495] | 15 |
| Cc1cccc(-c2nc(Nc3ccc4ncsc4c3)c3ccccc3n2)n1 [GW867588] | 13 |
| Cl.Nc1ncnc2occ(-c3ccc(NC(=O)Nc4cc(C(F)(F)F)ccc4F)cc3)c12 [SB-707548] | 2 |
| C[C@@H](Oc1cc(-n2cnc3ccc(NC(=O)NC(C)(C)C)cc32)sc1C(N)=O)c1ccccc1Cl [GSK346294] | 4 |
| c1ccc(-c2cc(-c3c[nH]nc3-c3ccccn3)ccn2)cc1 [GW576604] | 0 |
| Cc1nnc(-c2ccc3occ(-c4ccc(C(C)O)cc4)c3c2)o1 (centres unmarked) | 0 |
| CC(C)Oc1ccc2c(-c3ccnc(Nc4ccc(N5CCN(C)CC5)cc4)n3)cnn2n1 [GW696155] | 27 |
| NS(=O)(=O)c1cccc(-c2ccc3ncc(N4CCOCC4)nc3c2)c1 [GSK1535721] | 1 |
| Fc1ccc(-c2ncn(CCCN3CCOCC3)c2-c2ccccn2)cc1 [SB-211742] | 0 |
| CN(C1=C(c2ccccc2)C(=O)NC1=O)c1ccccc1 [SB-334860] | 20 |
| CCc1nc(-c2cccc(C)c2)c(-c2ccnc(NCc3ccccc3)c2)s1 | 0 |
| O=C(NCCNc1ccnc(Nc2ccc(F)cc2)n1)Nc1ccccc1F [GSK1379880] | 11 |
| O=c1cc(N2CCOCC2)nc2n(Cc3cccc(F)c3)ccn12 [GSK2297430] | 0 |
| CC(C)(C)n1cnc2c(N)ncnc21 [SKF-97359] | 67 |
| O=c1cc(N2CCOCC2)nc2n(Cc3cccc(C(F)(F)F)c3)ccn12 [GSK2297543] | 0 |
| Cc1cccc(Cn2ccn3c(=O)cc(N4CCOCC4)nc23)c1 [GSK2297542] | 7 |
| O=C(NCCNc1ccnc(Nc2ccc(F)cc2)n1)c1cc2ccccc2s1 [GSK1379874] | 18 |

| SMILES | %Inh [%] |
| --- | --- |
| Cn1ccc2ncnc(Oc3ccc(NC(=O)Nc4ccncc4)c(Cl)c3)c21 | 0 |
| COc1ccc(COc2cc(-n3cnc4ccccc43)sc2C(N)=O)cc1 [GSK1024304] | 0 |
| Cc1ccc(C(=O)NCC(N)=O)cc1-n1c(C)cc(OCc2ccc(F)cc2F)c(Br)c1=O | 0 |
| Cc1ccc(NC(=O)c2ccnc(N3CCN(C)CC3)c2)cc1-c1ccc(C(=O)NCC2CC2)cc1 [GW775604] | 0 |
| Fc1ccc(-c2nn3c(OCC(F)(F)F)cccc3c2-c2ccncc2)cc1 [GW514784] | 0 |
| Fc1ccc(-c2ncn(CCCN3CCOCC3)c2-c2cccnc2)cc1 [SB-211743] | 4 |
| O=C(NOCC1CC1)c1ccc(F)c(F)c1Nc1ccc(I)cc1Cl | 100 |
| O=C(Nc1n[nH]c2cc(-c3cccc(F)c3)ccc12)C1CC1 [SB-735464] | 18 |
| COc1ccc(Nc2nccc(N3CCC(NC(=O)Nc4cccc(C(C)=O)c4)C3)n2)cc1 (centres unmarked) [GSK1379731] | 0 |
| N#Cc1ccc(-c2cc(-c3c[nH]nc3-c3ccccn3)ccn2)cc1 [GW693028] | 5 |
| COC(=O)Nc1nc2cc(Oc3ccc(NC(=O)Nc4cc(F)ccc4F)cc3)ccc2[nH]1.Cl [GW701424] | 8 |
| O=c1cc(N2CCOCC2)nc2n(Cc3cccc4ccccc34)ccn12 [GSK2333389] | 0 |
| c1ccc(-c2n[nH]cc2-c2ccnc3ccccc23)nc1 [GW271431] | 2 |
| Nc1nccc(-c2c(-c3ccc(F)cc3)ncn2C2CCN(CC(F)(F)F)CC2)n1 [SB-236560] | 72 |
| NCC(NC(=O)c1cc(-c2cn[nH]c2)c(-c2ccnc3[nH]ccc23)s1)c1ccccc1.O=C(O)C(F)(F)F.O=C(O)C(F)(F)F (centres unmarked) [GSK1325775] | 31 |
| Cc1c2ccc(N(C)c3ccnc(Nc4cccc(S(N)(=O)=O)c4)n3)cc2nn1Cc1ccccc1.Cl.Cl [GW787226] | 0 |
| COc1ccc(S(=O)(=O)NC2CCN(c3cc(C)nc(Nc4cccc(C#N)c4)n3)CC2)cc1.O=C(O)C(F)(F)F [GSK1653539] | 0 |
